According to PubChem BioAssay AID1645886 (National Center for Advancing Translational Sciences (NCATS), 2021):
Screen size: about 16,000 compounds; about 260 (1.6%) were called active. Inconclusive results (about 14%) are left out. Calls follow the shape of the dose curve; as a rule, active = well fitted inhibition curve with a large enough effect; inconclusive = small, poorly fitted or top-dose-only effect; inactive = no such curve, though single readings can be large or run the other way. The entries come from a sample that favours actives as a whole. Some compounds were tested as several samples or in several runs, with calls that do not always agree.

Each molecule was assayed against Rap guanine nucleotide exchange factor 4 (Homo sapiens) (UniProt Q8WZA2) (assay: Validation qHTS for antagonist of cAMP-regulated guanine nucleotide exchange factor 4 (EPAC2)). Conditions: EPAC2 Rap1B BODIPY-GDP exchange, fluorescence; series mostly up to 112 µM; activity, negative = inhibition: at the top concentration.
Description: Principle Investigator: Xiaodong Cheng Ph.D. The University of Texas Medical Branch, […], TX MLPCN Grant: NS066510 In multi-cellular eukaryotic organisms, the effects of cAMP are transduced by two ubiquitously-expressed intracellular cAMP receptors, the classic protein kinase A/cAMP-dependent protein kinase (PKA/cAPK) and the more recently discovered exchange protein directly activated by cAMP/cAMP-regulated guanine nucleotide exchange factor (EPAC/cAMP-GEF). Both PKA and EPAC are ubiquitously expressed in all tissues, and an increase in intracellular cAMP levels will lead to the activation of both PKA and EPAC. Therefore, careful dissections of the individual role and relative contribution of EPAC and PKA within the overall cAMP signaling in various model systems are critical for further elucidating the mechanism of cAMP signaling. To date no EPAC-specific antagonists and agonist, as well as isoform-specific agonists have been reported, and developing EPAC-specific pharmacological probes to determine the physiological functions that EPAC play in the overall cAMP-mediated signaling remains a major challenge within the research field. Furthermore, identified regulators of EPAC may lead to new mechanism-based therapeutic strategies specifically targeting the EPAC / cAMP-signaling components as EPAC has been implicated to play important roles in major human pathological conditions such as diabetes, heart disease, and cancer. This qHTS will be used to screen the Molecular Libraries Small Molecule Repository (MLSMR) as a concentration-titration series using the NCGC unique quantitative screening (qHTS) platform to find activators for EPAC1. In addition, this assay will also be used as a counterscreen for the EPAC2 qHTS. This fluorescent based assay is developed and validated for EPAC1 that measures exchange using EPAC effector Rap1 complex with BODIPY-GDP, a GDP analog with a tethered fluorophores. Activators are identified by monitoring the change in fluorescence signal as the exchanged free BODIPY-GDP has a reduced fluorescence compared to Rap1-bound BODIPY-GDP. Increase in signal (activation) is the desired outcome for the EPAC1 agonist while no activity in this assay is desired for the EPAC2 agonist counterscreen. Reference: [1] de Rooij, J., Zwartkruis, F. J., Verheijen, M. H., Cool, R. H., Nijman, S. M., Wittinghofer, A., and Bos, J.L. (1998) Nature 396, 474-477.
Briefly, three uL of reagents (100 nM EPAC2, 250 nM RAP1B-BODIPY-GDP, 50 uM GDP) were dispensed into a 1536-well Greiner black solid-bottom medium binding assay plate. Controls and test compounds (23 nL) were transferred to the plate via a Kalypsys pin tool equipped with a 1536-pin array. The plates were centrifuged at 1,000 rpm for 15 seconds followed by 5 minute incubation at room temperature. The assay plates were read at 5 minute intervals for 30 minutes in the ViewLux plate reader using 480nm excitation and 540nm emission filters. The results were normalized to the agonist positive control of 6.5 mM cAMP.
Also: nearly all actives have a fitted effect of over 40% in size.
Potency is read from the fitted curve at half-maximal effect.

Sequence of Rap guanine nucleotide exchange factor 4 (Homo sapiens) (Q8WZA2 whole entry, looked up): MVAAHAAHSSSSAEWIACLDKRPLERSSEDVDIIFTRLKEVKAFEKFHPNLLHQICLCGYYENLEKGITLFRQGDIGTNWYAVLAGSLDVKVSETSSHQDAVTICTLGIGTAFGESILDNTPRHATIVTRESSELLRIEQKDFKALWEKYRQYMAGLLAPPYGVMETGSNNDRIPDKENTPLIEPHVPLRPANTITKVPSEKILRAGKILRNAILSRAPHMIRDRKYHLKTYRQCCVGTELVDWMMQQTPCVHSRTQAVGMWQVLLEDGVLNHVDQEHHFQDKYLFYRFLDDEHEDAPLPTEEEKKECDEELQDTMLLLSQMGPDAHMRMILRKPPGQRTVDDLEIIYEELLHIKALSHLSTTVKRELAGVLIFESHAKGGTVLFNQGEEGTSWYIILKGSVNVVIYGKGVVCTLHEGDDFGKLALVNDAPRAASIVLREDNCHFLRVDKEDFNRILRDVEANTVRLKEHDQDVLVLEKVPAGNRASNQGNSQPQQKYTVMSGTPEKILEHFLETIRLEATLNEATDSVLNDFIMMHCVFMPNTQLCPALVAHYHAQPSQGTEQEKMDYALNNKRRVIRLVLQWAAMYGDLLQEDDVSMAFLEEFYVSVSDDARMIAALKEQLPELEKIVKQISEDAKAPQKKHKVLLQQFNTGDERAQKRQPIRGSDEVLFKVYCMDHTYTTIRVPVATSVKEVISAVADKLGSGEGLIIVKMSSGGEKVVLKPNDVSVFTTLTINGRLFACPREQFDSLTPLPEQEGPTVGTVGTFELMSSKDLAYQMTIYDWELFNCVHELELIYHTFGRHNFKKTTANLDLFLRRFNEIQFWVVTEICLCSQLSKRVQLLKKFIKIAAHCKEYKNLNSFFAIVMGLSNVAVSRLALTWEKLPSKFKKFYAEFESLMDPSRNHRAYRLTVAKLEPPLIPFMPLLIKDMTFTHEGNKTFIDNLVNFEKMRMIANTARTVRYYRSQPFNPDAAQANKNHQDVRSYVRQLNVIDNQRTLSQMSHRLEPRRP

Structure (SMILES) | activity, negative = inhibition | Potency
CC(C)c1cc(C(=O)N2CCOc3ccc(CN4CCC(Oc5cccnc5)CC4)cc3C2)n[nH]1 | -9.89% (inactive) | –
COc1ccc(CC(N)C(=O)NC2C(O)[C@H](n3cnc4c(N(C)C)ncnc43)O[C@@H]2CO)cc1 (stereo partly drawn) | -11.5% (inactive) | –
CCOC(=O)N1CCN(Cc2ccc3c(c2)CN(C(=O)c2cccc(-n4cccn4)c2)CCO3)CC1 | -2.38% (inactive) | –
COc1ccc(NC(=O)N2CC3(CCN(C(C)=O)CC3)C2)cc1 | -19.7% (inactive) | –
COC(=O)c1c(OCc2ccc(F)cc2)cc(=O)n2c1CCN(Cc1ccc3cccnc3c1)CC2 | -20.7% (inactive) | –
COc1ccccc1C(=O)N[C@@H]1c2ccccc2C2(CCN(C(=O)c3csnn3)CC2)[C@H]1OC | -9.95% (inactive) | –
C=CC1(C)CC(=O)C2(O)C(C)(O1)C(OC(C)=O)C(O)C1C(C)(C)CCC(O)C12C (stereo not drawn) | -12.8% (inactive) | –
CC(C)NC(=O)N1CCC2(CC1)CCN(C(=O)c1cccn1C)CC2 | -21.4% (inactive) | –
Cc1nc2cnc(N3CCNCC3)nc2n(CCc2ccccc2)c1=O | -20.3% (inactive) | –
CCS(=O)(=O)N(C)[C@@H]1c2cc(C#N)ccc2OC(C)(C)[C@H]1O | -18.9% (inactive) | –
O=C(C(=O)N1CCOc2ccc(CN3CCN(Cc4ccccn4)CC3)cc2C1)c1ccccc1 | -2.87% (inactive) | –
Cn1cc(-c2nc3cnc(N4CCNCC4)nc3n(CCC#N)c2=O)c2ccccc21 | -18.2% (inactive) | –
CC(C)=CCN1CCC2(CCc3ccccc32)CC1 | 4.49% (inactive) | –
O=c1c(CCc2ccccc2)nc2cnc(N3CCNCC3)nc2n1Cc1cccs1 | -10.5% (inactive) | –
O=C1c2c(O)cccc2[C@@H]([C@@H]2O[C@H](CO)[C@@H](O)[C@H](O)[C@H]2O)c2cc(CO)cc(O)c21 | -22.2% (inactive) | –
COc1ccc(-n2c(=O)c(-c3cn(C)c4ccccc34)nc3cnc(OC)nc32)cc1 | -21.3% (inactive) | –
COc1ccc2c(c1)NC(=O)C2CC(=O)N1CCOc2c(cc(-c3cnc4ccccc4c3)cc2OC)C1 (stereo not drawn) | -30.5% (inactive) | –
COc1ccc2c(c1)CCc1cnc(-n3ncc(C(=O)NCc4cccnc4)c3C3CC3)nc1-2 | 6.6% (inactive) | –
CS(=O)(=O)Nc1cccc(-c2cncnc2Nc2ccccc2)c1 | -7.64% (inactive) | –
Oc1cc2c(cc1O)CN(C(=S)NCCc1ccc(Cl)cc1)CCC2 | – | 56.2 µM (active) and inactive
Cc1ccc(-c2nn(CC(C)(C)C)c3ncnc(N)c23)cc1 | -16.1% (inactive) | –
c1ccc(CN2CCN(Cc3ccc4c(c3)CN(Cc3c[nH]c5ccccc35)CCO4)CC2)nc1 | 1.14% (inactive) | –
COc1ccc(F)c(CN2CCC3(CCC(CNC(=O)c4ccn(C)n4)O3)CC2)c1 (stereo not drawn) | -3.57% (inactive) | –
N#Cc1cccc(-c2ccc3ncnc(NCc4cccs4)c3c2)c1 | -7.28% (inactive) | –

Structure (SMILES) | activity, negative = inhibition | Potency
COc1ccccc1CNc1ncnc2ccc(-c3c(C)noc3C)cc12 | -16% (inactive) | –
CC1O[C@@H](Oc2c(-c3ccc(O)c(O)c3)oc3cc(O)cc(O)c3c2=O)C(O)C(O)C1O (stereo partly drawn) | -13% (inactive) | –
COCCn1c(=O)c(-c2ccccc2)nc2cnc(N3CCOCC3)nc21 | -0.915% (inactive) | –
Oc1c(Cl)cc(Cl)c(Cl)c1Cc1c(O)c(Cl)cc(Cl)c1Cl | – | 44.7 µM (active) and inactive
COC(=O)N1CCC2(CCCN(c3ccncc3)C2)CC1 | 1.24% (inactive) | –
CC1(C)OC2CC3C4CCC5=CC(=O)CCC5(C)C4(F)C(O)CC3(C)[C@]2(C(=O)CCl)O1 (stereo partly drawn) | -11.2% (inactive) | –
CC(O)[C@@H](N)C(=O)O (stereo partly drawn) | 12.4% (inactive) | –
COc1ccc2[nH]cc(CCNc3nc(-c4cccc(NS(C)(=O)=O)c4)nc4ccccc34)c2c1 | -18.1% (inactive) | –
CN(C)c1ccc(-c2nc(NCCN3CCOCC3)c3ccccc3n2)cc1 | -15% (inactive) | –
CN(C)CCc1c[nH]c2ccc(Cn3cncn3)cc12 | -7.05% (inactive) | –
COCCn1c(=O)c(-c2ccc(OC)cc2)nc2cnc(Oc3cccc(Cl)c3)nc21 | -28.7% (inactive) | –
O=C(c1cccc(F)c1)N1CCC2(CC1)CCN(c1ccccc1)CC2 | -18.3% (inactive) | –
Nc1nc2[nH]c(=O)c(=O)[nH]c2c(=O)[nH]1 | -5.47% (inactive) | –
CC(C)NC(=O)N1CC[C@@]2(CCCN(C(=O)c3ccco3)C2)C1 | -26.8% (inactive) | –
CN[C@@H]1[C@H](O[C@H]2[C@H](O[C@H]3[C@H](O)[C@@H](O)[C@H](N=C(N)N)[C@@H](O)[C@@H]3N=C(N)N)O[C@@H](C)[C@]2(O)CO)O[C@@H](CO)[C@H](O)[C@H]1O | -7.91% (inactive) | –
CN(C)C(=O)c1ccc(-c2cncnc2NC2CCNCC2)cc1 | – | inactive
COC(=O)C1CCCCN1Cc1ccc2c(c1)CN(Cc1cc(OC)c3c(c1)OCO3)CCO2 (stereo not drawn) | -25.8% (inactive) | –
COc1cc(=O)n2c(c1C(=O)NC(C)c1ccco1)CCN(Cc1cc(C)cc(C)c1)CC2 (stereo not drawn) | 8.46% (inactive) | –
CC(=O)O[C@]1(C(C)=O)CC[C@H]2[C@@H]3C=C(C)C4=CC(=O)CC[C@]4(C)[C@H]3CC[C@@]21C | -0.525% [at 56.6 µM] (inactive) | –
C/C=C/C=N/NC(=O)c1ccncc1 | -17.4% (inactive) | –
CCNc1ncc2ncc(=O)n(CCc3ccccc3)c2n1 | -6.79% (inactive) | –
CS(=O)(=O)N1CCC2(CC1)CN(c1ccncc1)C2 | -32.4% (inactive) | –
Cc1noc(C)c1-c1cc(NCc2cccnc2)ncn1 | -28.3% (inactive) | –
Cc1cnc(CNc2cc(-c3c(C)noc3C)ncn2)cn1 | -8.53% (inactive) | –
